SMILES strings stand for the structures.

This experiment has as its target Glucose transporter (Leishmania mexicana) (UniProt O61059). In words: ST_JUDE_LEISH: Cytotoxicity at 2uM final concentration against transgenic Leishmania Mexicana promastigotes LmGT2 that are glucose transport deficient and complemented with the L. Mexicana glucose transporter 2. Activity is measured by DNA content using SYBR green in vitro. In kind it is functional.
Turning to `CC(C)N(Cc1cnc2nc(N)nc(N)c2n1)c1ccc(Cl)c(Cl)c1`, the inhibition (as a rule, the relative decrease from the control value, in per cent) worked out at 1.16%. On to `Cc1cc(C2CCN(CCCCNC(=O)c3ccc(-c4ccc(C#N)cc4)cc3)CC2)c(C)cc1O`, for which the inhibition came out at 4.8%. With `O=C(Nc1ccc(S(=O)(=O)N2CCOCC2)cc1)c1cc(-c2cc(Cl)ccc2O)n[nH]1` the figure was 0.85%. For `CS(=O)(=O)NCCCNCc1ccc(-c2ccc(-c3nc4cc(F)ccc4[nH]3)s2)cc1`, the inhibition is -2.09%. For `Cc1ccccc1Nc1nc(NCCc2ccccc2)nc2ccccc12` the value was 18.3%.

For `COc1cc2nc(N3CCC(CNC(=O)c4ccc(-c5ccccc5)cc4)CC3)nc(N)c2cc1OC`, the inhibition is 0.24%.

In the case of `Cc1cc(-c2c[nH]c3ncc(-c4cccc5ncccc45)cc23)ccc1C(=O)O`, the inhibition amounted to 0.66%. As for `COc1ccc(C=CC(=O)NC(=O)c2ccccc2OC(=O)c2ccccc2)cc1OC`, the inhibition is 1.89%.

On to `NC(=O)c1ccsc1NC(=O)CNC(c1ccc(F)cc1)c1cccs1` (stereo not given), for which the inhibition amounted to 2.8%. With `Cc1ccc(NC(=O)c2ccc3ncccc3c2)cc1OC1CCN(Cc2ccc(F)cc2)CC1` the figure was 5.46%; with `COc1ccc(Nc2nc(C)cc(NCc3ccc(-c4c(C)noc4C)cc3)n2)cc1`, 2.01%.

Turning to `Cc1nnsc1C(=O)Nc1ccc(-c2ccc(-c3nc4cccc(C)c4[nH]3)s2)cc1`, the inhibition was determined as 2.44%. As for `Cc1cccc(CNc2nc(C)cc(N[C@@H](Cc3ccccc3)C(=O)NCc3cccc(F)c3)n2)c1`, the inhibition was 2.83%.

As for `O=C(/C=C/c1ccc(Cl)c(Cl)c1)NCCCCCCN1CCN(C(=O)Nc2ccc(C(F)(F)F)cc2)CC1`, the inhibition is 3.19%. With `COc1ccc2nccc([C@@H](O)CN3CCC(NCc4ccc5nnsc5c4)CC3)c2c1` the figure was -0.67%; with `O=C(N[C@H](Cc1ccc(Cl)cc1)C(=O)N1CCN(c2ccnc3cc(Cl)ccc23)CC1)[C@H]1Cc2ccccc2CN1`, -2.58%. With `Nc1ncc(-c2cn[nH]c2)cc1-c1nc2ccc(F)cc2[nH]1` the figure was 1.99%; with `COc1ccc(/C=C/C(=O)Nc2ccc(-c3ccncc3)cc2)cc1CCCN(C)C`, 6.94%. For `N#Cc1c(N)nc(SCC(=O)Nc2cc(C(F)(F)F)ccc2Cl)c(C#N)c1-c1cccs1` the value was 0.5%; for `CCCN(CCCN(CCCN(CCC)C(C)C)c1cc(C)nc(Nc2ccc(Cl)cc2)n1)C(C)C`, 6.27%. For the compound `c1ccc(-c2ccc(-c3csc(Nc4ccncc4)n3)cc2)cc1`, the inhibition came to 1.13%.

On to `COc1cccc(C(=O)NCCc2cccc(Cl)c2)c1Oc1ccccc1`, for which the inhibition is 1.65%.

With `CN1CCN(Cc2ccc(-c3cc4nccc(Nc5ccc(Oc6ccccc6)cc5)c4cc3Cl)o2)CC1`, the inhibition came out at 2.69%. With `Cc1noc(C)c1CN1Cc2ccccc2OC2(CCN(Cc3c[nH]c4cnccc34)CC2)C1` the figure was 2.32%.

On to `O=C(/C=C/c1ccc(Cl)c(Cl)c1)NCCCCCCN1CCCN(C(=O)Nc2cc(Cl)cc(Cl)c2)CC1`, for which the inhibition was -2.48%. Consider `CC(=O)Nc1ccc(CN2CCN(C(c3ccc(F)cc3)c3ccc(F)cc3)CC2)cc1`, for which the inhibition came to 2.11%. For `COc1cc(NC(=O)/C=C/c2cc3ccccc3n2C)ccc1OCCN(C(C)C)C(C)C` the value was 3.12%. For `COc1cc2nc(NCC3CCCO3)n3nc(-c4ccccc4)nc3c2cc1OC` (stereo not given), the inhibition worked out at 2.53%. Turning to `Cc1ccc2[nH]c(-c3cc(-c4cccc(CCN5CCOCC5)c4)cnc3N)nc2c1`, the inhibition amounted to 1.19%. Regarding `O=C(Nc1ccc(CN2CCN(S(=O)(=O)c3cccc(Cl)c3)CC2)cc1)c1cccs1`, the inhibition was 1.17%. For `Cc1cc(-c2cccc3c(NC(=O)N4CCc5cc6nccc(N7CCN8CCC[C@H]8C7)c6cc54)cccc23)cc(C)n1` the value was 1.59%; for `CCN(CC)CCCC(C)Nc1cc(C)nc2cc(Cl)ccc12` (stereo not given), 0.08%; for `CCc1ccc(-c2nc3cc(NC(=O)c4ccc([N+](=O)[O-])o4)ccc3o2)cc1`, 0.78%.

Consider `CN(CCCNCc1cccc2ccccc12)CCCNCc1cccc2ccccc12`, for which the inhibition is 1.98%. With `COc1ccc(Cc2nc3c(n2C(C)=O)SC(c2ccc(Cl)c(Cl)c2)=NN3C(C)=O)cc1` the figure was 5.39%; with `O=C(/C=C/c1ccc(Cl)c(Cl)c1)N1CCC(CN2CCC(c3c[nH]c4ncccc34)CC2)CC1`, 2.38%; with `O=S(=O)(NCCN1CCCC1)c1ccc(-c2cccc(CNCc3ccc(F)cc3)c2)cc1F`, 4.01%. For `CCNC1=NC2=C(CC(C(C)(C)C)CC2)C2(CCC(C(C)(C)C)CC2)S1` (stereo not given) the value was 1.15%. For `O=C(NCc1cccc(CN2CCOCC2)c1)c1cc(Br)cc(N2CCN(c3ccncc3)CC2)c1` the value was 0.57%; for `CNC(=O)c1cnc(Nc2ccc(N3CCOCC3)cc2)nc1Nc1cccc(O)c1`, -1.69%.

These data come from ChEMBL document CHEMBL3433997, “St. Jude Leishmania screening dataset” (2016).
